Among all 94,000 compounds or so, about 6,200 (6.6%) were called active. About 31% were inconclusive and are not listed. The list comes from a sample in which actives are over-represented; it also holds similar structures and randomly drawn compounds. A number with no mark means an inactive call. The call rests on the fitted dose curve; in most records, active means well fitted inhibition curve with a large enough effect; inconclusive means small, poorly fitted or top-dose-only effect; inactive means flat fitted curve, though single readings scatter.
On the % scale 0 is the no-effect control and ±100 the full control effect; potency means the concentration at half of the fitted maximal effect.

A short description of this experiment: Cytotoxic Profiling in HEK 293 Cell Line of Diverse Libraries Using Quantitative High-Throughput Screening. Further: nearly all actives have a fitted effect of over 60% in size. The conditions noted are these: HEK 293 viability, ATP luminescence (CellTiter-Glo), 48-72 h; series mostly up to 115 µM; activity change, negative = cytotoxicity: at the top concentration. A digest of the protocol: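 Read-out: CellTiter-Glo ATP luminescence. Cells: HEK 293, 250 cells/well. Exposure: 48 or 72 hr, 37 degree Celsius.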
As to `COc1cccc(CC(=O)N2CCC(N3C(=O)CCC3C(=O)NCc3ccccc3)CC2)c1` (stereo not given), the “activity change, negative = cytotoxicity” value was -19.9%. For `CC/C=C(\C)CN1CCC2(CC1)Cc1ccccc1CNC2=O`, the Potency result is “inactive”.

Regarding `Cn1ccc(Nc2nccc3c(=O)cc(-c4ccccn4)oc23)n1`, the “activity change, negative = cytotoxicity” value was -16.5% [at 172 µM]. As for `COc1ccc(CNC[C@H]2O[C@H](Cc3cc(-c4ccc(OC)cc4)on3)CC[C@@H]2O)cc1`, the Potency is 35.5 µM (active).

Take `O=S(=O)(c1ccccc1)N1CCC(CCOc2ccccc2)C1` (stereo not given): the Potency is 79.4 µM (active). Regarding `COc1cccc([S+](=O)([O-])N2CCCC3(CC(c4cccc(C(F)(F)F)c4)=NO3)C2)c1` (stereo not given), the “activity change, negative = cytotoxicity” value is -20.1%. On to `CCOCc1nc(C2CCCN(C(=O)NC(C)C)C2)no1` (stereo not given), for which the “activity change, negative = cytotoxicity” value is 6.9%. Still for that read-out and setting: the value for `CCCNC(=O)N(C1CCOCC1)C1CCN(S(=O)(=O)c2ccc(F)cc2)CC1` was 14.9%; that for `Cc1ncc(C(=O)N2CCCC(c3cc(N4CCOCC4)nc(C)n3)C2)cn1` (stereo not given) was -4.68%. In the case of `COc1cccc(CC(=O)NCCc2noc(-c3cccnc3)n2)c1`, the “activity change, negative = cytotoxicity” value was -3.51%.

For `O=C1CCCCCN1C1CCN(Cc2ccc(C(F)(F)F)cc2)CC1`, the Potency is 31.6 µM (active). `O=C(NCCCN1CCCCC1)C1CCN(C(=O)N2CC3CC(C2)[C@H]2CCCC(=O)N2C3)CC1` (stereo not given in full): the “activity change, negative = cytotoxicity” value was 7.11%. The same measure, in the same setting: under `CC1(c2ccccc2)N(Cc2ncccn2)C(=O)OC12CCN(CCCc1ccccc1)CC2` (stereo not given) stands -16.8%; under `Cc1ccc(N2Cc3c(NCC4CC4)ncnc3N(C)CC2=O)cc1`, -6.31% [at 172 µM]. Regarding `COCCNC(=O)C(C)[C@@H]1CC[C@@]2(C)CC[C@H](NC(=O)c3ccccc3)[C@@H](C)[C@@H]2[C@H]1O` (stereo not given in full), the “activity change, negative = cytotoxicity” value is -10.3% [at 172 µM]. On the same count and under the same terms, the value for `O=C(NCc1ccccc1Cl)c1cn2cc(-c3ccc(C(F)(F)F)cc3)sc2n1` was -12.3%; that for `Cc1ccc(CN2C(=O)[C@@H]3C[C@@H](O)CN3C3(CN(Cc4ccccn4)C3)C2=O)o1` was -2.96% [at 172 µM].

With `O=C(NCC1CCCO1)c1noc(-c2ccccc2F)n1` (stereo not given), the “activity change, negative = cytotoxicity” value was -1.98%. Same read-out and setting: the value for `O=C(c1ccc(-n2cnnc2)cc1)N1CCC2(CCCO2)CC1` was -27.5%; that for `CCC(=O)N1Cc2ccccc2CC2(CCCN2C)C1` (stereo not given) was -18.2% [at 172 µM]; that for `CCc1ccc(CNC(=O)C2c3ccccc3CC(=O)N2C(C)C)cc1` (stereo not given) was -27.9%. Regarding `N#Cc1ccc(CN2CCCC3(COc4ccccc4[S+](=O)([O-])N3)C2)cc1` (stereo not given), the “activity change, negative = cytotoxicity” value was -25.4%. `O=C(NCc1cccnc1)c1cn2cc(-c3cccc(C(F)(F)F)c3)sc2n1`: the Potency was 28.2 µM (active). `CCCCN1C(=O)[C@@H]2C[C@@H](O)CN2C2(CN(CC(C)C)C2)C1=O`: the “activity change, negative = cytotoxicity” value was -1.68% [at 172 µM]. Take `CCOCC(=O)N1[C@@H]2CC[C@H]1CC(NC(=O)c1ccc(F)cc1)C2` (stereo not given in full): the “activity change, negative = cytotoxicity” value is 3.15%.

In the case of `CN1CCC(N2CC[C@H](c3nc4ccccc4s3)C2)CC1`, the Potency was 31.6 µM (active). Still for that read-out and setting: the value for `COC(=O)N1CCN(C(=O)c2cccc(-c3ccccc3OC)c2)CC1` was 63.1 µM (active).

With `CCCN1C(=O)NC(CC(=O)N2CCC(O)(c3ccc(C)cn3)CC2)C1=O` (stereo not given), the “activity change, negative = cytotoxicity” value is -16.1%. With `COc1ccc(-c2ccc(C(=O)NCc3ccc(F)cc3)cc2)nn1`, the “activity change, negative = cytotoxicity” value was -8.21% [at 172 µM]. For `Cc1csc(CCNC(=O)C[C@H]2NC(=O)c3ccccc3NC2=O)n1`, the “activity change, negative = cytotoxicity” value is -0.645%.

As to `CN(c1ccccc1)c1cc(=O)c2ccnc(Nc3cccc([S+](C)(=O)[O-])c3)c2o1`, the Potency was 100 µM (active).

On to `O=C(NCC1CCOCC1)c1ccc2[nH]ccc2c1`, for which the “activity change, negative = cytotoxicity” value was -0.244%. Regarding `CCn1cnnc1CC1CCN(C(=O)C2CCN(Cc3nc(-c4cccc(C)c4)oc3C)CC2)CC1`, the “activity change, negative = cytotoxicity” value is -24.6%. For the compound `CC1=NS(=O)(=O)N(Cc2ccc(Cl)cc2)C=C1C(=O)O`, the “activity change, negative = cytotoxicity” value is -2.93%.

For the compound `CC(C)S(=O)(=O)N1CCC(c2nnc3n2CCNC3)CC1`, the “activity change, negative = cytotoxicity” value is -23.8%. Still for that read-out and setting: under `O=C(C1CCC1)N1CCC(Cc2nc(-c3cccnc3)n[nH]2)C1` (stereo not given) stands 6.91%.

Turning to `O=C(NCC1CC1)c1cn(C2CN(C(=O)Nc3ccccc3)C2)nn1`, the “activity change, negative = cytotoxicity” value was 3.71%.

On to `COCCn1c(=O)n([C@H]2CCCN(C(=O)c3ccccc3F)C2)c2ncccc21`, for which the “activity change, negative = cytotoxicity” value was -4.8%.

For the compound `Cc1cccc(CN2CCc3ncc(C(=O)NCc4ccccc4)n3CC2)n1`, the Potency was 100 µM (active). For the compound `Cc1noc(C)c1[S+](=O)([O-])NC1CCN(Cc2cccc(-c3ccc(F)c(F)c3)c2)CC1`, the Potency is 25.1 µM (active).

For the compound `CN(C)S(=O)(=O)N1C[C@@H]2CC[C@H](C1)N(Cc1ccccc1C#N)C2`, the “activity change, negative = cytotoxicity” value was -13.7%.

On to `COc1ccc(-c2ccnc(-c3nnc(C)n3C3CCN(C)CC3)c2)cc1OC`, for which the “outcome” value is “inactive [at 172 µM]”. `Cc1nn(-c2ccccc2)c(C)c1CN1CCCC12Cc1ccccc1CNC2=O` (stereo not given): the “activity change, negative = cytotoxicity” value is -26.1%.

In the case of `CN(C)[C@@H]1CO[C@H](CNS(=O)(=O)c2ccccc2)[C@H]1O`, the “outcome” value was “inactive [at 172 µM]”. Take `O=C(C1CCN([S+](=O)([O-])c2cccs2)CC1)N1CCC(c2nc3ncccc3[nH]2)CC1`: the “activity change, negative = cytotoxicity” value is -26%. Turning to `COCCN1Cc2cc(OC)ccc2N(CC(O)COc2ccc(OC)cc2)CCC1=O` (stereo not given), the “activity change, negative = cytotoxicity” value was -16.6%.

With `CCC(=O)N1CCC2(CC1)CC(N1CCN(CC(C)C)CC1)CCO2` (stereo not given), the call was inactive. On to `Cn1ncc2c(C(=O)Nc3cccc(C(F)(F)F)c3)cc(-c3cccc(C(F)(F)F)c3)nc21`, for which the “activity change, negative = cytotoxicity” value was -31.4%. Turning to `CCNC(=O)C1(CCO)CCN(c2ncccn2)C1` (stereo not given), the “activity change, negative = cytotoxicity” value is -4.15%. Turning to `Cn1ncc2c(C(=O)Nc3ccc(F)cc3)cc(-c3ccc(Cl)cc3Cl)nc21`, the “activity change, negative = cytotoxicity” value is 0.727%.

Source of the values: PubChem BioAssay AID1345083 (National Center for Advancing Translational Sciences (NCATS), 2018).
